According to PubChem BioAssay (NCI):
Where “and” joins values, the source holds several entries; their conditions need not be identical. Equal entries are not always repeated. This is part of a sample that, as a whole, favours compounds with a hit. Of some 83,000 tested, about 20% had one in any assay.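 Compound tested at a single concentration for 48 hours in 96-well plates; a percent growth value below 10 was scored as active.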 Calls of active or inactive are those of the source.

Legend:
Assay in all cases: NCI-60 one-dose screen, 48 h (100 = growth as untreated, 0 = no growth, -100 = all killed)
SR leukemia = system: SR leukemia
RPMI-8226 leukemia = system: RPMI-8226 leukemia
OVCAR-8 ovarian = conditions: 10 µM unless noted
OVCAR-5 ovarian = system: OVCAR-5 ovarian
OVCAR-4 ovarian = system: OVCAR-4 ovarian
SK-OV-3 ovarian = system: SK-OV-3 ovarian
IGROV1 ovarian = system: IGROV1 ovarian
OVCAR-3 ovarian = system: OVCAR-3 ovarian
HS 578T breast = system: HS 578T breast
NCI/ADR-RES ovarian = system: NCI/ADR-RES ovarian
T-47D breast = system: T-47D breast
BT-549 breast = system: BT-549 breast
MDA-MB-435 melanoma = system: MDA-MB-435 melanoma
SW-620 colon = system: SW-620 colon
MCF7 breast = system: MCF7 breast
HCT-116 colon = system: HCT-116 colon
HCC-2998 colon = system: HCC-2998 colon
KM12 colon = system: KM12 colon

Measured: growth

c1ccc2cc(C[n+]3ccn(Cc4ccc5ccccc5n4)c3)ccc2c1
-3.69% (active) and 31.5% (inactive): SR leukemia; 10 µM unless noted
-7.63% (active) and 12.6% (inactive): KM12 colon; 10 µM unless noted
3.76% (active) and 13.1% (inactive): RPMI-8226 leukemia; 10 µM unless noted
4.58% (active) and 19.6% (inactive): MDA-MB-435 melanoma; 10 µM unless noted
1.74% (active) and 23.8% (inactive): OVCAR-8 ovarian
active: MCF7 breast; 10 µM unless noted 9.04% | HCT-116 colon; 10 µM unless noted 2.66%
inactive: OVCAR-5 ovarian; 10 µM unless noted 13.4% and 50.9% | OVCAR-4 ovarian; 10 µM unless noted 11.5% and 33.7% | IGROV1 ovarian; 10 µM unless noted 11.6% and 25.1% | HS 578T breast; 10 µM unless noted 27.8% and 33% | NCI/ADR-RES ovarian; 10 µM unless noted 103% and 102% | SW-620 colon; 10 µM unless noted 18.9% and 56.4% | HCC-2998 colon; 10 µM unless noted 11.1% and 30.9%
-11.7% (active) and 34.2% (inactive): SK-OV-3 ovarian; 10 µM unless noted
-1.69% (active) and 21.7% (inactive): OVCAR-3 ovarian; 10 µM unless noted
-15.9% (active) and 12.2% (inactive): BT-549 breast; 10 µM unless noted
-5.71% (active) and 13.1% (inactive): T-47D breast; 10 µM unless noted

Cc1ncsc1CCO
inactive: SR leukemia; 10 µM unless noted 104% and 111% | RPMI-8226 leukemia; 10 µM unless noted 106% and 122% | OVCAR-8 ovarian 104% and 97% | OVCAR-5 ovarian; 10 µM unless noted 103% | OVCAR-4 ovarian; 10 µM unless noted 120% and 116% | SK-OV-3 ovarian; 10 µM unless noted 101% and 110% | IGROV1 ovarian; 10 µM unless noted 124% and 107% | OVCAR-3 ovarian; 10 µM unless noted 124% and 93.9% | HS 578T breast; 10 µM unless noted 110% and 101% | NCI/ADR-RES ovarian; 10 µM unless noted 108% and 102% | T-47D breast; 10 µM unless noted 93.5% and 94.4% | BT-549 breast; 10 µM unless noted 101% and 100% | MDA-MB-435 melanoma; 10 µM unless noted 106% and 104% | SW-620 colon; 10 µM unless noted 108% and 101% | MCF7 breast; 10 µM unless noted 109% and 96% | HCT-116 colon; 10 µM unless noted 112% and 102% | HCC-2998 colon; 10 µM unless noted 101% and 109%

CC#C[C@]1(O)CC[C@H]2[C@@H]3CCC4=CC(=O)CCC4=C3[C@@H](c3ccc4c(c3)OCO4)C[C@@]21C
inactive: SR leukemia; 10 µM 60.8% | RPMI-8226 leukemia; 10 µM 69.6% | OVCAR-5 ovarian; 10 µM 109% | OVCAR-5 ovarian; 100 µM 14.3% | OVCAR-4 ovarian; 10 µM 80.9% | SK-OV-3 ovarian; 10 µM 87.8% | IGROV1 ovarian; 10 µM 86.1% | OVCAR-3 ovarian; 10 µM 78% | HS 578T breast; 10 µM 79% | NCI/ADR-RES ovarian; 10 µM 76.7% | T-47D breast; 10 µM 45% | BT-549 breast; 10 µM 77.8% | MDA-MB-435 melanoma; 10 µM 94.7% | SW-620 colon; 10 µM 84.7% | MCF7 breast; 10 µM 82.2% | HCT-116 colon; 10 µM 78.4% | HCC-2998 colon; 10 µM 94.4% | KM12 colon; 10 µM 86.3%
active: SR leukemia; 100 µM -20.8% | RPMI-8226 leukemia; 100 µM -35% | OVCAR-4 ovarian; 100 µM 8.93% | SK-OV-3 ovarian; 100 µM -5.43% | IGROV1 ovarian; 100 µM 2.61% | OVCAR-3 ovarian; 100 µM -40.2% | HS 578T breast; 100 µM 0.161% | NCI/ADR-RES ovarian; 100 µM -15.3% | T-47D breast; 100 µM -16.5% | BT-549 breast; 100 µM -33.1% | MDA-MB-435 melanoma; 100 µM -35.6% | SW-620 colon; 100 µM 4.2% | MCF7 breast; 100 µM -4.09% | HCT-116 colon; 100 µM -78.5% | HCC-2998 colon; 100 µM -22.7% | KM12 colon; 100 µM -42.3%

Cn1cnc([N+](=O)[O-])c1Sc1ncnc2nc[nH]c12
inactive: SR leukemia; 10 µM unless noted 44.9% | RPMI-8226 leukemia; 10 µM unless noted 34.1% and 36.5% | OVCAR-8 ovarian 50% and 75.4% | OVCAR-5 ovarian; 10 µM unless noted 61.8% and 71.6% | OVCAR-4 ovarian; 10 µM unless noted 39.7% and 53.2% | SK-OV-3 ovarian; 10 µM unless noted 16.9% | IGROV1 ovarian; 10 µM unless noted 74.5% and 83.4% | OVCAR-3 ovarian; 10 µM unless noted 50.8% and 39.5% | HS 578T breast; 10 µM unless noted 79.6% and 69.1% | NCI/ADR-RES ovarian; 10 µM unless noted 67.2% and 57.4% | T-47D breast; 10 µM unless noted 65.4% and 79.7% | BT-549 breast; 10 µM unless noted 70.7% | MDA-MB-435 melanoma; 10 µM unless noted 33.7% and 35.7% | SW-620 colon; 10 µM unless noted 93.8% and 94.7% | MCF7 breast; 10 µM unless noted 36.2% and 33.2% | HCT-116 colon; 10 µM unless noted 50% and 60.1% | HCC-2998 colon; 10 µM unless noted 64.4% and 55% | KM12 colon; 10 µM unless noted 51.2% and 65.2%
